From PubChem BioAssay (NCI)
The panel holds about 79,000 compounds, 15% with a hit somewhere; the sample as a whole holds those more often. Values without a mark were called inactive. Activity calls are given as the source filed them. Rule as the data show it: active = growth inhibition above about 70%; inactive = the rest. Where a SMILES comes first, the peptide text is derived from it. [ ]: non-standard residue; d: D form. Hpg = N[CH](C(=O)O)c1ccc(O)cc1

Legend:
[1] = NCI Yeast Anticancer Drug Screen. Data for the rad50 strain (AID 155);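 also: 0% = growth of vehicle-only cultures of the same strain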; conditions: S. cerevisiae rad50 strain growth inhibition; at 50.0 µM; active compounds read high
Procedure, shortened: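 Readout: growth inhibition relative to vehicle-treated cultures. Compound exposure was carried out in a genetically defined yeast strain deficient in DNA damage repair.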

[2] = NCI Yeast Anticancer Drug Screen. Data for the mec2-1 strain (AID 157); conditions: S. cerevisiae mec2-1 strain, at 50.0 µM, active compounds read high
Procedure, shortened: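 Vehicle-treated cultures served as reference for growth inhibition of compound-exposed mec2-1 yeast.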

[3] = NCI Yeast Anticancer Drug Screen. Data for the sgs1 mgt1 strain (AID 161);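 also: 0% = growth of cultures given vehicle only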; conditions: S. cerevisiae sgs1 mgt1 strain, at 50.0 µM, active compounds read high
Procedure, shortened: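 Mutant yeast exposed to compound; growth scored against vehicle-only wells.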

[4] = NCI Yeast Anticancer Drug Screen. Data for the cln2 rad14 strain (AID 165);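 also: 0% = growth equal to vehicle treated cultures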; conditions: S. cerevisiae cln2 rad14 strain, at 50.0 µM, active compounds read high
Procedure, shortened: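 Each compound was tested on cln2 rad14 yeast. Inhibition of growth was calculated against vehicle-exposed controls.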

[5] = NCI Yeast Anticancer Drug Screen. Data for the bub3 strain (AID 167); conditions: S. cerevisiae bub3 mutant strain, at 50.0 µM, active compounds read high
Procedure, shortened: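 Readout: yeast growth inhibition, expressed relative to vehicle-only wells. The test organism is a mutant strain from a panel with lesions in DNA repair or checkpoint genes.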

[6] = NCI Yeast Anticancer Drug Screen. Data for the mlh1 rad18 strain (AID 175); conditions: S. cerevisiae mlh1 rad18 strain growth inhibition; at 50.0 µM; active compounds read high
Procedure, shortened: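 Vehicle-treated cultures served as the reference for growth inhibition in a yeast strain carrying DNA damage repair alterations exposed to each compound.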

Compound | growth inhibition [1] | growth inhibition [2] | growth inhibition [3] | growth inhibition [4] | growth inhibition [5] | growth inhibition [6]
O=C(Nc1ccc(S(=O)(=O)N2CCCCC2)cc1)OC(c1ccccc1)c1ccccc1 | 38.3% | -6.6% | 27.4% | 15.9% | -11.7% | 6.05%
Cc1c(-c2ccccc2)n[nH]c1-c1[nH]nc(-c2ccccc2)c1C | -9.7% | -16.9% | -24.2% | -15% | -41.1% | -19.1%
CC(C)CC(N)C(=O)NC(C(=O)O)c1ccc(O)cc1 (configuration not stated) (H-Leu-[Hpg]-OH; configuration not given here) | -5.3% | -10.1% | 3.4% | -20.4% | 2.7% | 15.8%
CSc1nc(N(C)C)c2[nH]ncc2n1 | 5.25% | -0.5% | -3.6% | -10.6% | 19.7% | 3.25%
Cc1nc(C(=O)O)ccc1O | 3.05% | 16% | -1.05% | -3.2% | 0.45% | 4%
Cc1ccc(NC(=O)/C=C/c2ccccc2)cc1 | -2.85% | -8.1% | -3.15% | -3.95% | 10.2% | 10.9%
C=CCOC(=O)/C=C\C(=O)OCC=C | -4.6% | 30.6% | 6.8% | -25.3% | 9.1% | 3.15%
CN(CC(C)(C)C=O)C(=O)c1ccccc1 | 8.05% | -5.45% | -10% | -8.3% | -19.1% | -1%
CCOC(=O)/C(O)=C\c1cc(Br)c(OC)cc1[N+](=O)[O-] | 54.6% | 49.7% | 58.4% | 9.6% | 30.8% | 64%
CN(C)CC(Oc1ccccc1)C(=O)c1ccccc1 (configuration not stated) | -3.2% | -10.2% | 29.8% | -26.3% | -16.9% | -5.15%
CSc1nc(C)c(CCOC(C)=O)c(Cl)n1 | -18.1% | -19.4% | -16.2% | -0.25% | 17.1% | 4.25%
CN(C)N=Nc1ccccc1 | 38.2% | -14.2% | 0% | 15.4% | -1.65% | 29.2%
Nc1cccc(Cl)c1C(=O)O | -28.1% | -30.2% | -10.8% | -11.7% | -25.8% | -19.2%
CC(O)c1nc2c3ccccc3ccc2n1C (configuration not stated) | -6.15% | -0.2% | -6.45% | -42.6% | -1.25% | -8.6%
CCOC(=O)/C=C\C(=O)O.[Mn] | -16.2% | -21.4% | -7.65% | -22.9% | -31% | -33.5%
CCCCCC(=O)OC(C)COc1ccccc1 (configuration not stated) | 20.6% | 22.7% | 20.8% | -10.8% | 30.9% | 28.6%
CC1(C)OS(=O)(=O)C=C1Br | 16.7% | -9.8% | -4.15% | -16% | -8.4% | -16.6%
O=C1CCC2(CC1)SCCCS2 | -0.6% | -21.5% | -16.1% | 20.9% | -7.3% | -17.1%
CCOc1ccc(Br)cc1/C=N\NC(=O)c1ccccc1N(C)C | -8.8% | -11.6% | -16.8% | -23.6% | -2.25% | -11.2%
CCCCCCCCC(O)C(O)CCCCCCCC(=O)OC (configuration not stated) | -15.3% | 5% | -4.55% | -105% | 30.5% | -22.9%
CC(=O)NC(CSCC(=O)c1ccccc1)C(=O)O (configuration not stated) | -12.6% | -8% | -10.3% | -6.05% | -18.8% | -3.5%

Compound | growth inhibition [1] | growth inhibition [2] | growth inhibition [3] | growth inhibition [4] | growth inhibition [5] | growth inhibition [6]
O=[N+]([O-])c1ccc(OS(=O)(=O)O)cc1 | 17.8% | 4.45% | 20.5% | -9.85% | -4.1% | 8.55%
CCc1n[nH]c(=O)n1/N=C/c1ccccc1O | -9.2% | 3.8% | -5.75% | 3.4% | -0.35% | 24.6%
COc1ccccc1CC/C(C)=N/NS(=O)(=O)c1ccc(C)cc1 | 10.8% | 4.1% | 6.35% | -24.1% | 11.5% | 6.5%
CC(=O)N1C(=O)NC(=O)C1(C)c1cccs1 (configuration not stated) | 23.2% | -8.9% | 2.9% | -75.1% | 2% | 1.2%
CN(C)c1ccc(/C=C(\C#N)c2nc(-c3cc4ccccc4oc3=O)cs2)cc1 | -2.45% | -13.6% | -23% | -4.3% | -35.7% | -63.2%
Cc1ccccc1C(OCCN(C)C)c1ccccc1 (configuration not stated) | -46.2% | -44.8% | -44% | -6.65% | -39% | -28.1%
CC(=O)NNc1nc(C)c(C(/C=C/c2ccc([N+](=O)[O-])cc2)=N/NC(N)=S)s1 | -8.6% | -2.25% | -10% | -12.4% | -7.2% | 6.7%
Cc1c(C2CCSc3ccccc3N2)sc2ccccc12 (configuration not stated) | -17.2% | -27.4% | 11.3% | 14.6% | 4.65% | 7.2%
COC(=O)[C@]12CCC(C)[C@H](C)[C@H]1C1=CCC3[C@@]4(C)CC[C@H](OC(C)=O)C(C)(C)C4CC[C@@]3(C)C1(C)C(O)C2 (some centres not stated) | 23.1% | -22.5% | -8.45% | 8.5% | -0.4% | 21.9%
NC(=O)C(Br)Cc1cccc(Cl)c1 (configuration not stated) | 29.6% | 11.2% | 13.4% | 2.05% | 17.9% | 14.4%
COc1ccccc1C(O)(c1ccccc1OC)C1(O)CCCCC1 | -10.2% | -2% | -5% | 13.8% | -0.1% | 1.15%
COC(=O)NN=C1C(C)(C)C(=NNC(=O)OC)C1(C)C | 2.25% | -15.5% | -8.6% | 27.1% | -17.6% | -5.4%
Nc1ccc(S(=O)(=O)Nc2ccc([N+](=O)[O-])cn2)cc1 | -28.4% | -43% | 17.2% | 17% | -20.4% | -15.6%
N#CCCN(CCC#N)c1ccc(C=O)cc1 | 20.3% | 8.05% | 17.2% | -4.25% | 26.6% | 13.6%
Cc1c(F)c(Br)c([N+](=O)[O-])c(C)c1[N+](=O)[O-] | -7.15% | 5.45% | -8.8% | -4.15% | -1.2% | -17.9%
O=C(O)c1ccc(C(=O)c2ccccc2C(=O)O)cc1C(=O)O | -8.75% | 5% | -44% | 43.3% | -23.1% | -24.8%
COC1/C=C\OC2(C)Oc3c(C)c(O)c4c(O)c(c5sc(N)nc5c4c3C2=O)NC(=O)/C(C)=C\C=C\C(C)C(O)C(C)C(O)C(C)C(OC(C)=O)C1C (configuration not stated) | -2.25% | 16.6% | 4.75% | 14.8% | 22.1% | 10.8%
CC1=CCC(=O)O1 | 2.15% | 8.2% | -1.7% | 12.2% | -7.75% | 15.3%
CCOC(=O)c1c(Nc2ccc(OC)cc2)n[nH]c1C | -7.85% | -34.3% | 15.6% | 9.6% | 8.65% | -8.65%
OC/C(I)=C(I)\C(I)=C(\I)CO | 99.2% (active) | 99.3% (active) | 99.5% (active) | 99.4% (active) | 98.7% (active) | 99.4% (active)
[Cu+2].[O-]C1c2c(ccc3ccccc23)-c2ccccc2C1N=Nc1ccccc1.[O-]c1c(N=Nc2ccccc2)c2ccccc2c2ccc3ccccc3c12 (configuration not stated) | -19.1% | -20.7% | -7.8% | -20.4% | -10.9% | -20.2%
